Measurements published in PubChem BioAssay AID1159580 (chemical genetic matrix, 2015).
Several values for one entry are separate records, joined by “and”; a condition that tells them apart may be missing. Identical values can stand only once. The campaign covered roughly 5,500 compounds. About 2,000 (36%) were called active. About 18% were inconclusive and are not listed. Cut-off read from the data, not from the text of the source: active = normalized growth mostly below about 0.91 (no sharp cut-off); inconclusive = no clear call, values can overlap the other calls; inactive = mostly above about 0.92. The list shows a part of the results.

Assay: chemical genetic growth profiling, strain panel (AID 1159580);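 note: tested at 20 µM; growth read once vehicle control cultures reached saturation at 30 °C; 1 = growth at the plate median or of vehicle wells; lower values mean less growth of the strain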
Conditions: S. cerevisiae deletion strains, growth OD

Measured: normalized growth

C[C@H](N)[C@H](O)c1ccc(O)c(O)c1
inactive: locus YAL013W, strain DEP1, active compounds read low 1 | locus YAL021C, strain ccr4, active compounds read low 1.01 | locus YAL026C, strain drs2, active compounds read low 1.01 | locus YAL030W, strain snc1, active compounds read low 1 | locus YBL061C, strain skt5, active compounds read low 1.01 | locus YBR009C, strain hhf1, active compounds read low 0.997 | locus YBR021W, strain FUR4, active compounds read low 0.991 | locus YBR023C, strain chs3, active compounds read low 0.999 | locus YBR171W, strain sec66, active compounds read low 0.991 | locus YBR229C, strain ROT2, active compounds read low 0.991 | locus YBR231C, strain swc5, active compounds read low 0.982 | locus YBR279W, strain paf1, active compounds read low 1.02 | locus YCL011C, strain gbp2, active compounds read low 1.01 | locus YCL016C, strain dcc1, active compounds read low 0.987 | locus YCL029C, strain bik1, active compounds read low 0.993 | locus YCL061C, strain MRC1, active compounds read low 1 | locus YCL069W, strain vba3, active compounds read low 1.01 | locus YCR088W, strain abp1, active compounds read low 1 | locus YDL005C, strain med2, active compounds read low 0.996 | locus YDL035C, strain GPR1, active compounds read low 1 | locus YDL040C, strain nat1, active compounds read low 1 | locus YDL074C, strain BRE1, active compounds read low 0.983 | locus YDL101C, strain DUN1, active compounds read low 0.992 | locus YDL185W, strain tfp1, active compounds read low 0.982 | locus YDL192W, strain arf1, active compounds read low 0.979 | locus YDR001C, strain nth1, active compounds read low 1.01 | locus YDR069C, strain doa4, active compounds read low 1.01 | locus YDR101C, strain arx1, active compounds read low 1.01 | locus YDR137W, strain rgp1, active compounds read low 1 | locus YDR159W, strain sac3, active compounds read low 1.01 | locus YDR162C, strain NBP2, active compounds read low 0.999 | locus YDR195W, strain ref2 0.991 | locus YDR297W, strain sur2, active compounds read low 1.01 | locus YDR318W, strain mcm21, active compounds read low 0.98 | locus YDR334W, strain swr1, active compounds read low 0.997 | locus YDR335W, strain msn5, active compounds read low 1.01 | locus YDR388W, active compounds read low 0.992 | locus YDR392W, strain spt3, active compounds read low 0.926 | locus YDR502C, strain sam2, active compounds read low 0.99 | locus YEL003W, strain gim4, active compounds read low 1.01 | locus YEL037C, strain rad23, active compounds read low 1 | locus YEL061C, strain CIN8 (second series), active compounds read low 1.01 | locus YEL061C, strain CIN8, active compounds read low 1 | locus YER015W, strain faa2, active compounds read low 1 | locus YER016W, strain bim1, active compounds read low 1.01 | locus YER110C, active compounds read low 0.97 | locus YER111C, strain swi4, active compounds read low 1 | locus YER155C, strain BEM2 (second series), active compounds read low 0.994 | locus YER155C, strain BEM2, active compounds read low 0.999 | locus YER167W, strain BCK2, active compounds read low 1.02 | locus YFR010W, strain ubp6, active compounds read low 1 | locus YGL078C, strain dbp3, active compounds read low 0.962 | locus YGL086W, strain mad1, active compounds read low 0.996 | locus YGL167C, strain pmr1, active compounds read low 0.995 | locus YGL173C, strain kem1, active compounds read low 1.01 | locus YGL227W, strain vid30, active compounds read low 0.992 | locus YGL240W, strain doc1, active compounds read low 1.01 | locus YGL248W, strain PDE1, active compounds read low 0.988 | locus YGL253W, strain hxk2, active compounds read low 1.02 | locus YGR135W, strain pre9, active compounds read low 0.948 | locus YGR252W, strain gcn5, active compounds read low 0.91 | locus YHR013C, strain ard1, active compounds read low 1.01 | locus YHR027C, strain rpn1, active compounds read low 0.996 | locus YHR030C, strain SLT2, active compounds read low 1.01 and 1 | locus YHR079C, strain IRE1 (second series), active compounds read low 0.993 | locus YHR079C, strain IRE1, active compounds read low 1 | locus YHR094C, strain hxt1, active compounds read low 0.991 | locus YHR129C, strain ARP1, active compounds read low 0.996 | locus YHR142W, strain chs7, active compounds read low 0.993 | locus YHR200W, strain rpn10, active compounds read low 0.985 | locus YIL066C, strain RNR3, active compounds read low 0.998 | locus YIL073C, strain SPO22, active compounds read low 1.01 | locus YIL125W, strain kgd1, active compounds read low 0.975 | locus YIR030C, strain dcg1, active compounds read low 0.988 | locus YJL092W, strain hpr5, active compounds read low 1 | locus YJL095W, strain BCK1 (second series), active compounds read low 1.01 | locus YJL095W, strain BCK1, active compounds read low 0.978 and 1.02 | locus YJL115W, strain asf1, active compounds read low 1.01 | locus YJL129C, strain trk1, active compounds read low 0.986 | locus YJL134W, strain LCB3, active compounds read low 1 | locus YJL154C, strain vps35, active compounds read low 1.01 | locus YJL164C, strain tpk1, active compounds read low 1.01 | locus YJL166W, strain qcr8, active compounds read low 0.992 | locus YJL168C, strain set2, active compounds read low 0.978 | locus YJL187C, strain SWE1 (second series), active compounds read low 0.985 | locus YJL187C, strain SWE1, active compounds read low 0.998 | locus YJR043C, strain POL32, active compounds read low 1.01
